# Screening data from PubChem BioAssay.
# Sfp PPTase inh – inhibitors of Bacillus subtilis Sfp phosphopantetheinyl transferase. Q9F4F7. actives 3.5% (n = 310,000). Potency, µM, inactives show largest response in the series, negative = inhibition, hits mostly inhibitors. AID 1490. Biochemical Sfp PPTase activity, qHTS;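 also: the enzyme is Sfp with the accession as filed and its product quenches rhodamine fluorescence; 0% = enzyme reaction without inhibitor and -100% = no enzyme wells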
#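 Fluorescence-quenching assay: 15 nM Sfp-PPTase preincubated 15 min at room temperature with compound, then 5 uM rhodamine-CoA and 12.5 uM BHQ-2-labelled YbbR peptide added. Fluorescence (ex 525/em 598 nm) read at start and after 30 min; difference gives rate.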
# G9a block – inhibitors of human histone lysine methyltransferase G9a; G9a H3K9 monomethylation, AlphaScreen, 2 h; Potency, µM (highest dose often 102 µM), for inactives: at the highest dose activity, negative = inhibition, usual class: inhibitors; actives 8.8% (n = 350,000); AID 504332; also: % is scaled to controls: 0 for no effect and ±100 for the full control effect; nearly all actives have a fitted effect of over 75% in size
# Target sequence (Q96KQ7 913-1193 limits assumed): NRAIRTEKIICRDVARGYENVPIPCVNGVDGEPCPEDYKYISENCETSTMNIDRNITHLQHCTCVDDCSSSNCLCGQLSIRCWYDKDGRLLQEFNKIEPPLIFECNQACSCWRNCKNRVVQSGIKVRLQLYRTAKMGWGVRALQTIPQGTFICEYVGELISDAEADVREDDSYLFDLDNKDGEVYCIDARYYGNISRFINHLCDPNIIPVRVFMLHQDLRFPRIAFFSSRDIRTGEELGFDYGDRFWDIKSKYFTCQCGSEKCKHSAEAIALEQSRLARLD
#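 Compounds were preincubated with 20 nM G9a for 15 min, after which biotinylated H3K9 peptide (500 nM) and SAM (20 uM) started a 2 h room-temperature reaction. Monomethylated product was quantified by antibody-based AlphaScreen chemiluminescence.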
# GRP78 ERSR act – inducers of ER stress response in human glioma cells. actives 0.02% (n = 420,000). U87-MG GRP78 promoter luciferase reporter, 16 h. AID 602332. Potency, µM, inactives show at the highest dose activation, hits mostly activators; also: series mostly up to about 76 µM; % of control where 0% means no effect; nearly all actives have a fitted effect of over 35% in size
#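 Stably transfected U87-MG glioma cells carrying a GRP78-based luciferase sensor; 16 h compound incubation. Luminescence end-point read 10 min after Bright-Glo addition at room temperature.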
# VDR inh – vitamin D3 receptor (human) inhibition; AID 504847; P11473; actives 0.93% (n = 400,000); VDR-SRC2-3 peptide fluorescence polarization, 2 h; Potency, µM, for the others: max response, negative = inhibition, actives largely listed as inhibitors; also: % is scaled to controls: 0 for no effect and ±100 for the full control effect
# Target sequence (P11473 whole entry, looked up): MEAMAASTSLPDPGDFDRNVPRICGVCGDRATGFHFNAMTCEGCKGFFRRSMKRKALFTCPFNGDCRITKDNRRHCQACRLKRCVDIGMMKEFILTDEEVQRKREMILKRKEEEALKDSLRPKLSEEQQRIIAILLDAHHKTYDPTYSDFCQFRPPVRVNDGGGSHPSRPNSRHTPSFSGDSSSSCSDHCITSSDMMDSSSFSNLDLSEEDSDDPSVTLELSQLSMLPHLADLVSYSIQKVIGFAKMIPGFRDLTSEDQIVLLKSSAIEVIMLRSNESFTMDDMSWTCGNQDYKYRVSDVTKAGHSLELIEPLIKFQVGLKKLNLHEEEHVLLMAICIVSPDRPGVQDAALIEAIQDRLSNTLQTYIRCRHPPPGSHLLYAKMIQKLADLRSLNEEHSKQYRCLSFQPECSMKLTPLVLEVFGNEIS
#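 Compounds are added to VDR with labelled SRC2-3 coactivator peptide and held 2 h at room temperature. Inhibition of the VDR–peptide interaction is then read as a change in fluorescence polarization.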
# 12-LOX inh – blocks human arachidonate 12S-lipoxygenase. P18054. purified 12hLO, xylenol orange hydroperoxide absorbance. Potency, µM (highest dose often 108 µM), for inactives: top-dose activity change, negative = inhibition, usual class: inhibitors. actives 1.1% (n = 580,000); also: % is scaled to controls: 0 for no effect and ±100 for the full control effect
#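 Purified human 12hLO at 150 nM in 25 mM Hepes, 0.01% Triton X-100, pH 7.0, preincubated 15 min at room temperature with compound. Reaction started with 40 uM arachidonic acid, 30 min at room temperature. Hydroperoxide measured by Fe-xylenol orange, 573/405 nm absorbance ratio.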
# The depositor's hits bear a star; ? = inconclusive; · = no result given; ! = a repeat was not active; [ ] = remark or other dose. The full list was thinned out, with hits kept by preference. Calls follow the shape of the dose curve; as a rule, active = well fitted curve in the direction sought with a large enough effect; inconclusive = small, poorly fitted or top-dose-only effect, or another doubt; inactive = no such curve, though single readings can be large; an effect the other way counts as inactive or inconclusive. Potency is read from the fitted curve at half-maximal effect.
SMILES,Sfp PPTase inh,G9a block,GRP78 ERSR act,VDR inh,12-LOX inh
CC(=O)NNC(=S)NCc1ccccc1,·,·,·,·,47%
Cc1ccc(-c2cc(N3CCC(CNC(=O)c4cc(C5CC5)[nH]n4)CC3)n[nH]2)cc1,·,·,·,·,71%
O=C(Nc1ccc(O)c(-c2nc3ccccc3s2)c1)c1cc(=O)c2ccccc2o1,0%,-6%[59 µM],-4%,1%,2%
CSc1nnc(-c2cc(-c3ccc(C)cc3)nc3ccccc23)o1,-19%,7.9µM*,-5%,-12%,-21%
CCCCCCCn1c(=N)n(CC(O)c2ccco2)c2ccccc21 (configuration not stated),1%,79µM*,-10%,48%,-16%
COCCN(Cc1nccs1)C(=O)c1cnc(-c2ccccn2)[nH]c1=O,·,·,·,·,128%
Cc1nn(-c2ccccc2)c2nc(N)c(C#N)c(-c3ccc(O)c(O)c3)c12,?,?,-5%,8%,32µM*
CC(C(=O)Nc1ccc(C(=O)O)c(O)c1)N1C(=O)/C(=C\c2ccco2)SC1=S (configuration not stated),50µM*,14µM*,-5%,-10%,·
CCCc1noc(-c2ccn3c(CNC(=O)c4ccc(F)c(Cl)c4)nnc3c2)n1,·,·,·,·,50µM*
CCC(C)c1ccc(NC(=S)Nc2ccc(OC)c(OC)c2)cc1 (configuration not stated),-2%,?,1%,-3%,?
C/C(=N\NC(=S)Nc1cccc(C)c1)c1cc2ccccc2o1,-17%,35µM*,2%,-28%,35µM*
CC(=O)Oc1c(S(=O)(=O)c2ccc(C)cc2)c(C)nn1-c1ccccc1,12%,11µM*,-6%,1%,?
COc1ccc2cc1Oc1ccc(cc1)CC1c3c(cc4c(c3Oc3cc5c(cc3OC)CCN(C)C5C2)OCO4)CCN1C (configuration not stated),4%,-10%[2.33 µM],-5%,10%,·
CCOc1cc(Br)cc(C(c2c(C(=O)O)[nH]c3ccccc23)c2c(C(=O)O)[nH]c3ccccc23)c1O,33%,20%[0.501 µM],-4%,?,5.6µM*
COc1ccc(Cn2nnnc2C(C(C)C)N2CCN(c3ccccc3OC)CC2)cc1 (configuration not stated),8%,-37%[12.7 µM],-2%,-10%,?
Clc1ccc(OCCn2ccnc2)c(Cl)c1,-13%,?,-1%,-8%,-20%
O=S(=O)(NCc1ccc(N2CCCC2)nc1)c1ccccc1,·,·,·,·,-6%
CCCc1c(C(=O)OCC)sc(N)c1C#N,63µM*,?,-1%,-11%,-6%
CC(=O)Nc1ccc(OCC(=O)NC2CCN(Cc3ccccc3)CC2)nc1,·,·,·,·,17%
O=C(Cn1cncc1-c1ccc([N+](=O)[O-])cc1)Nc1ccccc1F,-12%,?,-5%,-6%,-21%
O=C(O)c1cc(N=Nc2ccc(O)c(C(=O)O)c2)ccc1O,-9%,-4%[12.7 µM],-6%,-10%,·
O=C(NNc1nc2c(F)cccc2s1)c1cc(=O)c2ccccc2o1,-15%,35µM*,-7%,?,-24%
O=S(=O)(c1ccc(F)cc1)N1CCN(CC2CC3C=CC2C3)CC1 (configuration not stated),-27%,22µM*,-4%,?,?
O=C(c1c(F)cccc1F)N1CCC2(CC1)N=C(c1ccc(Cl)cc1)NO2,·,·,·,·,2%
CCOC(=O)C(Sc1nn(C)c(=S)s1)C(C)=O (configuration not stated),50µM*,18µM*,5%,?,?
SMILES,Sfp PPTase inh,G9a block,GRP78 ERSR act,VDR inh,12-LOX inh
NC(=S)N/N=C/c1ccc(/C=N/NC(N)=S)cc1,-3%,·,-5%,1%,-7%
O=C(CCN=C1NS(=O)(=O)c2ccccc21)N(Cc1ccccc1F)C1CC1,·,·,·,·,11%
COc1ccccc1C(=O)NNC(=S)NC(=O)c1ccco1,-6%,28µM*,-3%,-27%,-30%
Cc1sc2nc(CN3CCCC3)nc(N3CCN(S(=O)(=O)c4cccs4)CC3)c2c1C,-1%,0%,-2%,29%,?
C=CCNC(=S)Nc1cccc(Cl)c1,·,·,·,·,-30%
CO/N=C(\C(=O)N[C@@H]1C(=O)N2C(C(=O)O)=C(COC(C)=O)CS[C@H]12)c1csc(N)n1,?,11µM*,-6%,71µM*,·
Cc1nc2ccc(S(=O)(=O)Nc3cc(-c4nc5cccnc5s4)ccc3C)cc2s1,-7%,50µM*,-1%,-10%,-7%
CCOC(=O)c1ccc(N2CCN(CC)CC2)c(NC(=O)COc2ccc(OC)cc2)c1,·,·,·,·,0%
Cc1cc(OC(=O)c2ccc3ccccc3c2)c([N+](=O)[O-])c(=O)[nH]1,11%,45µM*,-1%,13%,-5%
CN1CCc2nc3sc(C(=O)Nc4ccccc4C(F)(F)F)c(N)c3cc2C1,·,13µM*,-3%,9%,-7%
Cc1ccc(N/N=C/c2ccncc2)cc1,14%,28µM*,?,33%,?
S=c1[nH]c2cc3c(cc2[nH]1)OCCCO3,·,·,·,·,-23%
Cc1cccc(NC(=S)NCc2ccccn2)c1,-1%,71µM*,-1%,-10%,?
COc1cccc(C2C3=C(N=C4SCC(=O)N42)c2ccccc2CC3)c1OC (configuration not stated),-3%,-27%[12.7 µM],-2%,25%,-4%
O=C(N/N=C/C=C/c1ccco1)c1ccncc1,56µM*,·,3%,?,233%
Cc1cc(/C=C2/NC(=O)N(Cc3ccccc3F)C2=O)c(C)n1C(C)C,-12%,?,6%,-15%,-27%
NNS(=O)(=O)c1ccc2c(c1)Cc1cc(S(=O)(=O)NN)ccc1-2,-19%,7.9µM*,-1%,1%,?
CCCCCc1cc(=O)oc2c(C(CCN3CCCC(C)C3)c3ccc(OC)cc3)c(OC)cc(OC)c12 (configuration not stated),25µM*,?,-3%,2%,?
COc1cc(/C=C2\CCCc3c2nc2ccccc2c3C(=O)O)cc(OC)c1O,11µM*,·,0%,-24%,?
C=CCOc1c(Br)cc(CNc2ccc(NC(=O)CCC)cc2)cc1OCC,6%,·,-7%,0%,-2%
COc1ccc(C(=O)NC2CCN(c3cnn(CC4CC4)c(=O)c3)CC2)cc1,·,·,·,·,57%
N#Cc1ccc(/C=C/C(=O)c2ccsc2)cc1,·,·,·,·,-45%
CCN(CC)N=Nc1ccc(S(=O)(=O)N2CCSC2C(=O)O)cc1 (configuration not stated),22%,10%,-6%,1%,-31%
Cc1noc(C)c1-c1cncnc1NC1CC1,3%,·,0%,-22%,?
CCc1ccc(/C=C2\SC(=S)N(CCCC(=O)Nc3ccccc3C(=O)O)C2=O)cc1,-1%,32µM*,-16%,?,?
C=CCNCCOCCOc1ccc(C)cc1[N+](=O)[O-],-8%,22µM*,-2%,-3%,?
O=c1c2cc([N+](=O)[O-])ccc2sn1-c1ccccc1,·,·,-4%,·,0.25µM*
C=C(C)COc1ccc2c(=O)c(Oc3ccc(C(=O)OC)cc3)coc2c1,·,·,·,·,20%
